The source made the active and inactive calls.
Molecular target: Torsin-1A-interacting protein 2 (Homo sapiens) (UniProt Q8NFQ8)
Assay: LULL1 binders on small-molecule microarray, primary screen, cell lysate, human LULL1 lysate, 635/667 nm fluorescence (AID 1092);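 also: probe is lysate of COS7 cells overexpressing human LULL1; score merges per-feature 667 nm fluorescence with signal-to-noise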
Conditions: hLULL1 lysate binding, 635 nm fluorescence, higher = more signal

Sequence of Torsin-1A-interacting protein 2 (Homo sapiens) (Q8NFQ8 whole entry, looked up): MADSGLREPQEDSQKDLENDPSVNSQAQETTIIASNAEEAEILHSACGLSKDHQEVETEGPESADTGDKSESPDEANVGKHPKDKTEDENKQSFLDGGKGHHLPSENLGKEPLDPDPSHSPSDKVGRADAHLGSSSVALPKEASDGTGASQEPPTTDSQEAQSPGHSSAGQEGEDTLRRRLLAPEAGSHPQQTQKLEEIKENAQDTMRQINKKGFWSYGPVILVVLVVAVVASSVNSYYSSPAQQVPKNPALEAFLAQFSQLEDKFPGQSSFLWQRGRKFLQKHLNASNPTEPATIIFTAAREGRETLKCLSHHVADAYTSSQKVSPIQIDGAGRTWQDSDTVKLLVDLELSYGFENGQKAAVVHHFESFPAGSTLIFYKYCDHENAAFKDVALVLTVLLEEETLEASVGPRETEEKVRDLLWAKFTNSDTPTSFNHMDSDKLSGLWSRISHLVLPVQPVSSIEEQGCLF

| SMILES | composite z-score |
| --- | --- |
| O=C1c2ccccc2[C@](Cc2ccccc2I)(C(=O)NCC(F)(F)F)[C@H](c2ccc(CO)cc2)N1Cc1ccccc1C(F)(F)F | 2.54 |
| C=CCC(OC(C)=O)[C@@H]1[C@@H](N(Cc2cccc3ccccc23)C(=O)Cc2ccc(F)cc2)c2cc(OCCCO)ccc2N1C(=O)Cc1ccc2ccccc2c1 (stereo partly drawn) | 0.594 |
| C=CCN1C(=O)[C@@]2(Cc3ccccc3)N=C(c3ccc(OCCCO)cc3)O[C@H]2c2ccccc21 | 2.77 |
| Cc1ccc(N2C(=O)c3ccccc3[C@@H](C(=O)NCc3ccccc3)[C@@H]2c2ccc(CO)cc2)nc1 | 1.39 |
| CO[C@H]1COC(=O)[C@H](C)COC(=O)[C@H](Cc2ccccc2)NC(=O)CC=C[C@H]1C | -0.826 |
| CN(C)CCCC[C@@H]1NC(=O)[C@@H]2C[C@H](C(=O)NCCCCCNC(=O)CS)[C@H](c3ccc(O)cc3)N2C1=O | 0.863 |
| O=C1O[C@H](c2ccccc2)[C@H](c2ccccc2)N2[C@H]1[C@@H](C(=O)NC[C@H](O)c1ccccc1)[C@]1(C(=O)Nc3ccc(C#CC4=CCCCC4)cc31)[C@H]2c1ccc(OCCO)cc1 | 1.85 |

System: not listed separately
Assay: E. coli growth modulation, two-sided OD650, primary screen, E. coli filamentation project, strain DRC41, 24 h (AID 1093);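 also: MC1000 strain lacking acrAB efflux and sulA so SOS filamentation is blocked; test concentration not given here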
Conditions: OD650, 24 h, higher = more signal, called active from +8 up or from −8 down

| SMILES | z-score |
| --- | --- |
| CCOC(=O)C[C@H]1[C@H](OC(=O)Cc2ccc3c(c2)OCO3)[C@@H](NC(=O)c2ccc3ccccc3c2)c2cc(OCCCO)ccc2N1C(=O)Cc1ccc(OC)cc1 | 1.28 (inactive) |
| O=C(NCc1ccccc1)c1ccc(Br)cc1[N+](=O)[O-] | 0.768 (inactive) |
| CC(C)(C)OC(=O)CC[C@]1(C(=O)N2CCCCC2)N=C(c2ccc(OCCCO)cc2)O[C@H]1c1ccccc1 | 0.726 (inactive) |
| C=CCNC(=O)[C@@H]1[C@H]2C(=O)O[C@H](c3ccccc3)[C@H](c3ccccc3)N2[C@H](c2ccc(OCCO)cc2)[C@@]12C(=O)N(C(=O)OCCOC)c1ccc(C#CC3(O)CCCCCC3)cc12 | 2.89 (inactive) |
| CCCC=C(CCC)[C@@H](NS(=O)(=O)c1ccc(C(F)(F)F)cc1)c1ccc(-c2ccccc2)cc1 | -0.39 (inactive) |
| NC(=O)NCC#Cc1ccc2c(c1)[C@]1(C(=O)N2)[C@H](C(=O)N2CCCCCCC2)[C@H]2C(=O)O[C@H](c3ccccc3)[C@H](c3ccccc3)N2[C@@H]1c1ccccc1OCCO | 1.82 (inactive) |
| C=C[C@H](OC)[C@@H](OC(=O)Nc1ccc(SC)cc1)c1ccc(O)c(F)c1 | 1.48 (inactive) |
| CO[C@H]1COC(=O)CC=C[C@H](C)COC(=O)[C@@H](OCc2ccccc2)C=C[C@@H]1C | 0.0129 (inactive) |
| CC(C)C[C@@H]1NC(=O)[C@H]2C[C@@H](C(=O)NCCCCCC[N+](C)(C)C)[C@@H](c3ccc(O)cc3)N2C1=O | 0.283 (inactive) |
| CO[C@H]1COC(=O)[C@@H](C)NC(=O)CC=C[C@@H](C)[C@H](OC)COC(=O)CC=C[C@@H]1C | 1.25 (inactive) |
| C=CC[C@@]12N=C(c3ccc(OCCCO)cc3)O[C@@H]1c1ccccc1CN(Cc1ccccc1)C2=O | 1.1 (inactive) |
| COc1ccc([Si](C)(C)[C@@H]2[C@@H](CC(=O)N(CCO)Cc3ccccc3)O[C@]3(C(=O)N(Cc4cccc(N5CCC5=O)c4)c4ccccc43)[C@H]2C)cc1 | 1.48 (inactive) |
| CN(C)CCCC[C@@H]1NC(=O)[C@@H]2C[C@H](C(=O)O)[C@H](c3ccc(O)cc3)N2C1=O | 2.71 (inactive) |
| CCOC(=O)C1=CCC(c2cccc3ccccc23)N(S(=O)(=O)c2ccc(C)cc2)C1 (stereo not drawn) | -0.461 (inactive) |
| CO[C@@H]1COC(=O)CC=C[C@@H](C)[C@H](OC)COC(=O)CC=C[C@H]1C | 0.162 (inactive) |
| C=C(COC)/C(=C/C[C@H](OC(C)=O)c1ccc(OCCO)cc1)c1cnc2ccccc2c1 | 1.12 (inactive) |
| CO[C@H]1O[C@H](CO)[C@@H](OC(=O)Nc2ccc(Oc3ccccc3)cc2)[C@H](OC(=O)Nc2ccccc2-c2ccccc2)[C@H]1OC(=O)Nc1ccccc1-c1ccccc1 | 2.45 (inactive) |
| CCC1=C2CN(Cc3ccccc3Br)[C@@H]([C@@H](O)Cc3ccccc3)C2C=CCC1 (stereo partly drawn) | 0.777 (inactive) |

| SMILES | z-score |
| --- | --- |
| [N-]=[N+]=NCc1ccccc1C[C@@]1(C(=O)N2CCOCC2)N=C(c2ccc(OCCCO)cc2)O[C@@H]1c1ccccc1N=[N+]=[N-] | 0.282 (inactive) |
| C=CC(=O)O[C@@H](Cc1ccccc1)[C@H]1C2C=CCCC=C2CN1Cc1cccc(Cl)c1 (stereo partly drawn) | 2.01 (inactive) |
| NC(=O)[C@H]1[C@@H]2C(=O)O[C@@H](c3ccccc3)[C@@H](c3ccccc3)N2[C@@H](c2ccc(O)cc2)[C@]12C(=O)Nc1ccc(C#CCCO)cc12 | 0.0528 (inactive) |
| NC(=O)NCC#Cc1ccc2c(c1)[C@]1(C(=O)N2)[C@H](C(N)=O)[C@H]2C(=O)O[C@H](c3ccccc3)[C@H](c3ccccc3)N2[C@@H]1c1ccccc1OCCO | -0.829 (inactive) |
| C=CC[C@]1(C(N)=O)N=C(c2ccc(OCCCO)cc2)O[C@H]1c1ccccc1CN=[N+]=[N-] | 1.85 (inactive) |
| C[N+](C)(C)CCCCNC(=O)[C@@H]1C[C@@H]2C(=O)N3CCC[C@H]3C(=O)N2[C@@H]1c1cccc(OCCO)c1 | 1.54 (inactive) |
| O=C1O[C@H](c2ccccc2)[C@H](c2ccccc2)N2[C@H]1[C@@H](C(=O)Nc1nc3ccccc3s1)[C@]1(C(=O)Nc3ccc(C#CC4(O)CCCCCC4)cc31)[C@H]2c1ccc(O)cc1 | -0.616 (inactive) |
| COc1ccc(C(O)C2C=CC3C(=O)N(C)C(=O)C3N2N2CCCCC2)cc1OCc1ccccc1 (stereo not drawn) | -1.23 (inactive) |
| CC1=C([C@H](O)CCc2ccccc2)[C@H](CO)[C@@H]2C(=O)N(Cc3ccccc3)C(=O)[C@@H]2C1 | 1.72 (inactive) |
| C=C[C@H](OC)[C@@H](OC(=O)Nc1ccc(SC)cc1)c1ccc(OC)c(O)c1 | 2.04 (inactive) |
| CC(C)(C)OC(=O)CC[C@@]1(C(=O)NCc2ccccc2)N=C(c2ccc(OCCCO)cc2)O[C@@H]1c1ccccc1 | 1.46 (inactive) |
| O=C1c2ccccc2[C@](Cc2ccccc2I)(C(=O)NCC(F)(F)F)[C@H](c2ccc(CO)cc2)N1Cc1ccccc1C(F)(F)F | 0.098 (inactive) |
| C=CCC(OC(C)=O)[C@@H]1[C@@H](N(Cc2cccc3ccccc23)C(=O)Cc2ccc(F)cc2)c2cc(OCCCO)ccc2N1C(=O)Cc1ccc2ccccc2c1 (stereo partly drawn) | 0.348 (inactive) |
| C=CCN1C(=O)[C@@]2(Cc3ccccc3)N=C(c3ccc(OCCCO)cc3)O[C@H]2c2ccccc21 | 0.612 (inactive) |
| Cc1ccc(N2C(=O)c3ccccc3[C@@H](C(=O)NCc3ccccc3)[C@@H]2c2ccc(CO)cc2)nc1 | 1.29 (inactive) |
| CO[C@H]1COC(=O)[C@H](C)COC(=O)[C@H](Cc2ccccc2)NC(=O)CC=C[C@H]1C | 0.195 (inactive) |
| CN(C)CCCC[C@@H]1NC(=O)[C@@H]2C[C@H](C(=O)NCCCCCNC(=O)CS)[C@H](c3ccc(O)cc3)N2C1=O | 1.14 (inactive) |
| O=C1O[C@H](c2ccccc2)[C@H](c2ccccc2)N2[C@H]1[C@@H](C(=O)NC[C@H](O)c1ccccc1)[C@]1(C(=O)Nc3ccc(C#CC4=CCCCC4)cc31)[C@H]2c1ccc(OCCO)cc1 | -0.422 (inactive) |
